“And” between values parts separate entries of the source, which are not always exact repeats. Equal entries are not always repeated. The campaign covered roughly 5,500 compounds. About 2,000 (36%) were called active. Another 18% or so got no clear call; they are omitted. Rule as the data show it: active = normalized growth mostly below about 0.91 (no sharp cut-off); inconclusive = no clear call, values can overlap the other calls; inactive = mostly above about 0.92. The list shows a part of the results.
Assay: chemical genetic growth profiling, strain panel (AID 1159580);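 also: tested at 20 µM; growth read once vehicle control cultures reached saturation at 30 °C; 1 = growth at the plate median or of vehicle wells; lower values mean less growth of the strain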
Settings: S. cerevisiae deletion strains, growth OD

Measured: normalized growth

CN[C@@H]1[C@H](O)[C@H](NC)[C@H]2O[C@@]3(O)C(=O)C[C@@H](C)O[C@H]3O[C@@H]2[C@H]1O
inactive: locus YAL013W, strain DEP1, hits give low values 1.01 | locus YAL021C, strain ccr4, hits give low values 0.982 | locus YAL026C, strain drs2, hits give low values 1 | locus YAL030W, strain snc1, hits give low values 1 | locus YBL061C, strain skt5, hits give low values 1.01 | locus YBR009C, strain hhf1, hits give low values 0.976 | locus YBR021W, strain FUR4, hits give low values 0.997 | locus YBR023C, strain chs3, hits give low values 1 | locus YBR171W, strain sec66, hits give low values 1.01 | locus YBR229C, strain ROT2, hits give low values 1.01 | locus YBR231C, strain swc5, hits give low values 1.01 | locus YBR279W, strain paf1, hits give low values 0.988 | locus YCL011C, strain gbp2, hits give low values 0.991 | locus YCL016C, strain dcc1, hits give low values 0.984 | locus YCL029C, strain bik1, hits give low values 1.03 | locus YCL061C, strain MRC1, hits give low values 1.02 | locus YCL069W, strain vba3, hits give low values 1 | locus YCR088W, strain abp1, hits give low values 1 | locus YDL005C, strain med2, hits give low values 1 | locus YDL035C, strain GPR1, hits give low values 1.02 | locus YDL040C, strain nat1, hits give low values 1.01 | locus YDL074C, strain BRE1, hits give low values 1.02 | locus YDL101C, strain DUN1, hits give low values 1.02 | locus YDL134C, strain PPH21, hits give low values 1.01 | locus YDL185W, strain tfp1, hits give low values 1.02 | locus YDL192W, strain arf1, hits give low values 1.02 | locus YDR001C, strain nth1, hits give low values 0.997 | locus YDR069C, strain doa4, hits give low values 1.02 | locus YDR101C, strain arx1, hits give low values 1.02 | locus YDR137W, strain rgp1, hits give low values 0.989 | locus YDR150W, strain NUM1, hits give low values 1.01 | locus YDR159W, strain sac3, hits give low values 0.969 | locus YDR162C, strain NBP2, hits give low values 1.03 | locus YDR195W, strain ref2 0.99 | locus YDR297W, strain sur2, hits give low values 1 | locus YDR318W, strain mcm21, hits give low values 1.03 | locus YDR334W, strain swr1, hits give low values 1 | locus YDR335W, strain msn5, hits give low values 1 | locus YDR388W, hits give low values 1.02 | locus YDR392W, strain spt3, hits give low values 0.956 | locus YDR502C, strain sam2, hits give low values 1.02 | locus YEL003W, strain gim4, hits give low values 1 | locus YEL037C, strain rad23, hits give low values 0.998 | locus YEL061C, strain CIN8 (second series), hits give low values 0.991 | locus YEL061C, strain CIN8, hits give low values 1.01 | locus YER015W, strain faa2, hits give low values 1 | locus YER016W, strain bim1, hits give low values 0.974 | locus YER110C, hits give low values 1.03 | locus YER111C, strain swi4, hits give low values 1.01 | locus YER155C, strain BEM2 (second series), hits give low values 1.04 | locus YER155C, strain BEM2, hits give low values 1.01 | locus YER167W, strain BCK2, hits give low values 1.02 | locus YFR010W, strain ubp6, hits give low values 1.02 | locus YGL078C, strain dbp3, hits give low values 1.02 | locus YGL086W, strain mad1, hits give low values 1.02 | locus YGL167C, strain pmr1, hits give low values 1.02 | locus YGL173C, strain kem1, hits give low values 1.03 | locus YGL227W, strain vid30, hits give low values 1.01 | locus YGL240W, strain doc1, hits give low values 1.03 | locus YGL248W, strain PDE1, hits give low values 1.02 | locus YGL253W, strain hxk2, hits give low values 0.973 | locus YGR078C, strain PAC10, hits give low values 1.02 | locus YGR135W, strain pre9, hits give low values 1.02 | locus YGR229C, strain SMI1, hits give low values 1.02 | locus YGR252W, strain gcn5, hits give low values 1.01 | locus YHR013C, strain ard1, hits give low values 0.993 | locus YHR027C, strain rpn1, hits give low values 0.993 | locus YHR030C, strain SLT2, hits give low values 1.02 and 0.968 | locus YHR079C, strain IRE1 (second series), hits give low values 1.03 | locus YHR079C, strain IRE1, hits give low values 0.953 | locus YHR094C, strain hxt1, hits give low values 1.02 | locus YHR129C, strain ARP1, hits give low values 1.01 | locus YHR142W, strain chs7, hits give low values 0.995 | locus YHR200W, strain rpn10, hits give low values 1 | locus YIL066C, strain RNR3, hits give low values 1.01 | locus YIL073C, strain SPO22, hits give low values 1.04 | locus YIL125W, strain kgd1, hits give low values 1.01 | locus YIR030C, strain dcg1, hits give low values 1.02 | locus YJL092W, strain hpr5, hits give low values 1.01 | locus YJL095W, strain BCK1 (second series), hits give low values 1.01 | locus YJL095W, strain BCK1, hits give low values 1.02 and 0.984 | locus YJL115W, strain asf1, hits give low values 0.998 | locus YJL129C, strain trk1, hits give low values 1.01 | locus YJL134W, strain LCB3, hits give low values 1.01 | locus YJL154C, strain vps35, hits give low values 0.991 | locus YJL164C, strain tpk1, hits give low values 0.987 | locus YJL166W, strain qcr8, hits give low values 1.02 | locus YJL168C, strain set2, hits give low values 1.02 | locus YJL187C, strain SWE1 (second series), hits give low values 1.02 | locus YJR043C, strain POL32, hits give low values 1.01 | locus YJR066W, strain TOR1, hits give low values 0.977
